Source: PubChem BioAssay AID1159580 (chemical genetic matrix, 2015)
Hit rate of the full screen: of about 5,500 compounds, about 2,000 (36%) were called active. Not shown: some 18% with an inconclusive outcome. Cut-off read from the data, not from the text of the source: active = normalized growth mostly below about 0.91 (no sharp cut-off); inconclusive = no clear call, values can overlap the other calls; inactive = mostly above about 0.92. The list shows a part of the results.

Assay: chemical genetic growth profiling, strain panel (AID 1159580);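 note: tested at 20 µM; growth read once vehicle control cultures reached saturation at 30 °C; 1 = growth at the plate median or of vehicle wells; lower values mean less growth of the strain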
Settings: growth OD

Measured: normalized growth

c1ccc2c(c1)CCCC2C1=NCCN1 (stereo not given)
inactive: S. cerevisiae deletion strains, locus YKL009W, strain mrt4, hits give low values 0.995 | S. cerevisiae deletion strains, locus YKL068W, hits give low values 1 | S. cerevisiae deletion strains, locus YKL085W, strain MDH1 (second series), hits give low values 1.01 | S. cerevisiae deletion strains, locus YKL085W, strain MDH1, hits give low values 1.01 | S. cerevisiae deletion strains, locus YKL160W, strain elf1, hits give low values 1.03 | S. cerevisiae deletion strains, locus YKL190W, strain CNB1, hits give low values 1.01 | S. cerevisiae deletion strains, locus YKR001C, strain vps1, hits give low values 0.986 | S. cerevisiae deletion strains, locus YKR026C, strain gcn3, hits give low values 1.02 | S. cerevisiae deletion strains, locus YKR091W, strain srl3, hits give low values 1.03 | S. cerevisiae deletion strains, locus YLL001W, strain dnm1, hits give low values 1.03 | S. cerevisiae deletion strains, locus YLL026W, hits give low values 1.03 | S. cerevisiae deletion strains, locus YLL041C, strain sdh2, hits give low values 1.04 | S. cerevisiae deletion strains, locus YLR027C, strain aat2, hits give low values 1.02 | S. cerevisiae deletion strains, locus YLR039C, strain RIC1, hits give low values 1.03 | S. cerevisiae deletion strains, locus YLR058C, strain SHM2, hits give low values 1.01 | S. cerevisiae deletion strains, locus YLR102C, strain apc9, hits give low values 1 | S. cerevisiae deletion strains, locus YLR113W, strain HOG1, hits give low values 0.982 | S. cerevisiae deletion strains, locus YLR221C, strain rsa3, hits give low values 1.04 | S. cerevisiae deletion strains, locus YLR258W, strain gsy2, hits give low values 1.02 | S. cerevisiae deletion strains, locus YLR262C, strain YPT6 (second series), hits give low values 1.04 | S. cerevisiae deletion strains, locus YLR262C, strain YPT6, hits give low values 1.04 | S. cerevisiae deletion strains, locus YLR268W, strain sec22, hits give low values 1.03 | S. cerevisiae deletion strains, locus YLR320W, strain mms22, hits give low values 1.03 | S. cerevisiae deletion strains, locus YLR330W, strain CHS5, hits give low values 1.01 | S. cerevisiae deletion strains, locus YLR342W, strain FKS1 (second series), hits give low values 1.03 | S. cerevisiae deletion strains, locus YLR342W, strain FKS1, hits give low values 1.02 | S. cerevisiae deletion strains, locus YLR357W, strain rsc2, hits give low values 1.04 | S. cerevisiae deletion strains, locus YLR370C, strain arc18, hits give low values 1.02 | S. cerevisiae deletion strains, locus YLR371W, strain rom2, hits give low values 1.01 | S. cerevisiae deletion strains, locus YLR384C, strain iki3, hits give low values 1.03 | S. cerevisiae deletion strains, locus YLR418C, strain cdc73, hits give low values 0.98 | S. cerevisiae deletion strains, locus YML016C, strain PPZ1, hits give low values 1.01 | S. cerevisiae deletion strains, locus YML032C, strain rad52, hits give low values 1 | S. cerevisiae deletion strains, locus YML120C, strain ndi1, hits give low values 1.01 | S. cerevisiae deletion strains, locus YML124C, strain tub3, hits give low values 0.986 | S. cerevisiae deletion strains, locus YMR058W, strain fet3, hits give low values 1.02 | S. cerevisiae deletion strains, locus YMR078C, strain ctf18, hits give low values 0.997 | S. cerevisiae deletion strains, locus YMR125W, strain sto1, hits give low values 1.03 | S. cerevisiae deletion strains, locus YMR129W, hits give low values 1.02 | S. cerevisiae deletion strains, locus YMR205C, strain PFK2, hits give low values 1.05 | S. cerevisiae deletion strains, locus YMR223W, strain ubp8, hits give low values 0.985 | S. cerevisiae deletion strains, locus YMR231W, strain pep5, hits give low values 1.02 | S. cerevisiae deletion strains, locus YMR263W, strain SAP30, hits give low values 1.01 | S. cerevisiae deletion strains, locus YMR307W, strain GAS1, hits give low values 1 | S. cerevisiae deletion strains, locus YNL067W, strain RPL9B, hits give low values 1 | S. cerevisiae deletion strains, locus YNL071W, strain lat1, hits give low values 1.03 | S. cerevisiae deletion strains, locus YNL128W, strain TEP1, hits give low values 1.02 | S. cerevisiae deletion strains, locus YNL153C, strain GIM3, hits give low values 1.06 | S. cerevisiae deletion strains, locus YNL175C, strain NOP13, hits give low values 0.995 | S. cerevisiae deletion strains, locus YNL183C, strain NPR1, hits give low values 0.953 | S. cerevisiae deletion strains, locus YNL197C, strain WHI3, hits give low values 1 | S. cerevisiae deletion strains, locus YNL209W, strain ssb2, hits give low values 1.02 | S. cerevisiae deletion strains, locus YNL224C, strain SQS1, hits give low values 1 | S. cerevisiae deletion strains, locus YNL233W, strain BNI4, hits give low values 1.01 | S. cerevisiae deletion strains, locus YNL248C, strain rpa49, hits give low values 1.02 | S. cerevisiae deletion strains, locus YNL250W, strain rad50, hits give low values 0.998 | S. cerevisiae deletion strains, locus YNL271C, strain bni1, hits give low values 0.998 | S. cerevisiae deletion strains, locus YNL298W, strain CLA4, hits give low values 1.02 | S. cerevisiae deletion strains, locus YNL307C, strain MCK1, hits give low values 0.995 | S. cerevisiae deletion strains, locus YNL322C, strain KRE1 (second series), hits give low values 1.03 | S. cerevisiae deletion strains, locus YNL322C, strain KRE1, hits give low values 1.01 | S. cerevisiae deletion strains, locus YNR049C, strain mso1, hits give low values 1.02 | S. cerevisiae deletion strains, locus YNR052C, strain pop2, hits give low values 1.01 | S. cerevisiae deletion strains, locus YOL006C, strain TOP1, hits give low values 0.988 | S. cerevisiae deletion strains, locus YOL012C, strain htz1 0.923 | S. cerevisiae deletion strains, locus YOL147C, strain pex11, hits give low values 0.989 | S. cerevisiae deletion strains, locus YOR001W, strain rrp6, hits give low values 1.02 | S. cerevisiae deletion strains, locus YOR061W, strain CKA2, hits give low values 1.01 | S. cerevisiae deletion strains, locus YOR069W, strain VPS5, hits give low values 1.01 | S. cerevisiae deletion strains, locus YOR070C, strain gyp1, hits give low values 1.02 | S. cerevisiae deletion strains, locus YOR080W, strain dia2, hits give low values 1.04 | S. cerevisiae deletion strains, locus YOR083W, strain WHI5 (second series), hits give low values 1.02 | S. cerevisiae deletion strains, locus YOR083W, strain WHI5, hits give low values 1.03 | S. cerevisiae deletion strains, locus YOR106W, strain vam3, hits give low values 1.03 | S. cerevisiae deletion strains, locus YOR136W, strain idh2, hits give low values 0.994 | S. cerevisiae deletion strains, locus YOR144C, strain elg1, hits give low values 0.993 | S. cerevisiae deletion strains, locus YOR184W, strain ser1, hits give low values 0.99 | S. cerevisiae deletion strains, locus YOR231W, strain MKK1, hits give low values 0.978 | S. cerevisiae deletion strains, locus YOR265W, strain rbl2, hits give low values 1.02 | S. cerevisiae deletion strains, locus YOR270C, strain vph1, hits give low values 1.07 | S. cerevisiae deletion strains, locus YOR290C, strain snf2, hits give low values 1.04 | S. cerevisiae deletion strains, locus YOR316C, strain cot1, hits give low values 1 | S. cerevisiae deletion strains, locus YPL051W, strain arl3, hits give low values 1.03 | S. cerevisiae deletion strains, locus YPL055C, strain LGE1, hits give low values 0.995 | S. cerevisiae deletion strains, locus YPL078C, strain atp4, hits give low values 1.01 | S. cerevisiae deletion strains, locus YPL106C, strain sse1, hits give low values 1.06 | S. cerevisiae deletion strains, locus YPL240C, strain hsp82, hits give low values 1.01 | S. cerevisiae deletion strains, locus YPL241C, strain CIN2, hits give low values 1.01 | S. cerevisiae deletion strains, locus YPL256C, strain CLN2, hits give low values 0.959 | S. cerevisiae deletion strains, locus YPR119W, strain clb2, hits give low values 1.01 | S. cerevisiae deletion strains, locus YPR141C, strain kar3, hits give low values 0.981 | S. cerevisiae deletion strains, locus YPR163C, strain tif3, hits give low values 1 | S. cerevisiae deletion strains, locus YPR167C, strain met16, hits give low values 1 | S. cerevisiae deletion strains, strain wtn01, hits give low values 0.996 | S. cerevisiae strains, strain wild type, hits give low values 1.02
